# Laboratory results published in PubChem BioAssay AID1569 (National Center for Advancing Translational Sciences (NCATS), 2009).
# Results filed as inconclusive are left out. Calls of active or inactive are those of the source. Calls come from the whole dose curve; as a rule, active = well fitted inhibition curve with a large enough effect; inconclusive = small, poorly fitted or top-dose-only effect, or effect the other way, or another doubt; inactive = no such curve, though single readings can be large or run the other way.
# Assay: Confirmation Concentration-Response Assay for lipid storage modulators; note: nearly all actives have a fitted effect of over 80% in size
# Conditions: Drosophila S3 cells, lipid droplet BODIPY/CellTracker ratio, 18-24 h; series mostly up to 46.1 µM
# In short: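 Cells at 5,000/well received compound as a titration plus oleic acid (added as 400 uM solution) and were incubated 18–24 h at 24 °C. BODIPY 493/503 lipid signal and CellTracker Red cell count were read by 488-nm laser-scanning cytometry. Activity was normalised to 20 uM Triacsin C.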
# Potency is the fitted concentration of half-maximal effect.
row,SMILES,Potency
1,CC(C)N1CCc2c(sc(NC(=O)c3ccc(S(=O)(=O)N4CCCCC4C)cc3)c2C(N)=O)C1 (configuration not stated),inactive
2,CCOc1ccc(CCNC(=O)COC(=O)/C=C/c2ccc(OCC#N)c(OC)c2)cc1OCC,3150 nM (active)
3,COc1ccc2oc(C(=O)OCC(=O)NCCc3ccc(S(N)(=O)=O)cc3)c(C)c2c1,4990 nM (active)
4,CNC(=O)NC(=O)C(C)OC(=O)c1c2c(nc3ccccc13)/C(=C/c1cccs1)CC2 (configuration not stated),141 nM (active)
5,CCOc1ccc(CCNC(=O)COC(=O)CSc2ccccc2C)cc1OCC,inactive
6,CCOc1ccc(CCNC(=O)COC(=O)c2cccc(N(C)C)c2)cc1OCC,396 nM (active)
7,CCCCc1c(O)nc(SCC(=O)NCCc2ccc(OC)c(OC)c2)[nH]c1=O,inactive
8,CN1CCN(C(=O)C2(NC(=O)NCc3ccccc3)CCCCC2)CC1,inactive
9,Cc1nn(C)c(C)c1CN(Cc1nc(CCC(C)C)no1)C(C)C,12500 nM (active)
10,COc1ccccc1C(=O)O[C@H]1[C@H](Cc2ccccc2)NS(=O)(=O)[C@H]2C[C@@H]3C=C[C@]12O3,8880 nM (active)
11,CN(CC1CCCO1)S(=O)(=O)c1ccc(C(=O)Nc2ccc(F)cc2)cc1 (configuration not stated),inactive
12,CCOc1ccc2nc(NC(=O)CSc3nc(SC)ns3)sc2c1,4450 nM (active)
13,CCOc1ccc(OCC)c(NC(=O)C2CCN(S(=O)(=O)c3c(C)noc3C)CC2)c1,996 nM (active)
14,COc1cccc(C(=O)O[C@H]2[C@H](C)NS(=O)(=O)[C@H]3C[C@@H]4C=C[C@]23O4)c1,inactive
15,Cc1ccccc1NC(=O)NC1(C(=O)N2CCC(O)CC2)CCCCC1,inactive
16,C1=C(CCNc2ncnc3c2[nH]c2ccccc23)CCCC1,996 nM (active)
17,S=C(Nc1cc(Cl)ccc1Oc1ccccc1)N1CCN(c2ccccn2)CC1,2500 nM (active)
18,COc1ccc(NC(=O)NC2(C(=O)N3CCN(C)CC3)CCCCC2)cc1,inactive
19,Cc1sc2ncnc(NCC3COc4ccccc4O3)c2c1C (configuration not stated),1990 nM (active)

row,SMILES,Potency
1,CCc1ccc(NC(=O)COc2ccc(/C=C(/C#N)c3nc4ccccc4[nH]3)cc2OC)cc1,7050 nM (active)
2,CCCCNc1cc(C)nc(NCc2ccccc2)n1,7910 nM (active)
3,O=S(=O)(c1ccccc1C(F)(F)F)N1CCC(n2cnc3ccccc32)CC1,996 nM (active)
4,CSCCC(NS(=O)(=O)c1ccc2c(c1)OCCO2)C(=O)N(C)Cc1ccc(C)cc1 (configuration not stated),inactive
5,CCC(C)(C)NC(=O)C(c1cccn1C)N(Cc1ccc(OC)cc1)C(=O)Cn1nnc2ccccc21 (configuration not stated),2500 nM (active)
6,COc1ccc(NC(=O)NC2(C(=O)N3CCCC(C)C3)CCCCC2)cc1 (configuration not stated),inactive
7,c1ccc(-c2cnn3c(-c4ccccc4)c(-c4ccccc4)nc3n2)cc1,3150 nM (active)
8,COc1cccc(-n2nnnc2SCC(=O)NCCc2ccc(OC)c(OC)c2)c1,inactive
9,Cc1cc(C)cc(-n2ncc3c2CCCC3NC(=O)c2csnn2)c1 (configuration not stated),11.2 nM (active)
10,COc1ccc(CCNC(=O)c2ccccc2-c2ccccc2C(=O)O)cc1OC,inactive
11,C[C@@H]1NS(=O)(=O)[C@H]2C[C@@H]3C=C[C@]2(O3)[C@H]1OC(=O)c1ccccc1Br,inactive
12,c1ccc2c(c1)OCC(CNc1ncnc3sccc13)O2 (configuration not stated),996 nM (active)
13,c1ccc(CNc2ncnc3ccccc23)cc1,12500 nM (active)
14,CCN(CC)S(=O)(=O)c1cc(NC(=O)CNc2cccc(S(=O)(=O)N3CCOCC3)c2)ccc1C,2810 nM (active)
15,Cc1ccccc1-n1ncc(C(C)NC(=O)c2ccco2)c1C (configuration not stated),396 nM (active)
16,CCN1CCCC1CNC(=O)C(=O)NCCc1ccc(OC)c(OC)c1 (configuration not stated),inactive
17,COc1nc(Nc2nc3ccccc3c(=O)[nH]2)nc2ccc(C)cc12,2170 nM (active)
18,CCOc1ccc(CCNC(=O)c2cc3sccc3n2C)cc1OCC,705 nM (active)
